According to PubChem BioAssay (Tox21):
Several values for one entry are separate records, joined by “and”; a condition that tells them apart may be missing. Equal entries are not always repeated. Records with an inconclusive call do not appear. Activity calls are given as the source filed them. Unless noted, calls follow the shape of the dose curve; as a rule, active = well fitted curve in the direction sought with a large enough effect in the repeat runs; inconclusive = weak or mixed curves; inactive = no such curve, though single readings can be large; an effect the other way counts as inactive or inconclusive.

Tests used:
[1] = qHTS assay to identify small molecule agonists of the vitamin D receptor (VDR) signaling pathway - cell viability counter screen (AID 743224); also: nearly all actives have a fitted effect of over 50% in size; also: potency is read from the fitted curve at half-maximal effect
Method in brief: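 Compounds were pin-transferred onto VDR-bla cells plated 4 h earlier; following 16 h incubation at 37C, cell viability was quantified by CellTiter-Glo luminescence after 30 min at room temperature.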

[2] = qHTS assay to identify small molecule antagonists of the vitamin D receptor (VDR) signaling pathway - cell viability counter screen (AID 743225); also: % is scaled to controls: 0 for no effect and ±100 for the full control effect; nearly all actives have a fitted effect of over 50% in size
Method in brief: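 HEK293T VDR-bla; cpd + 1a,25-(OH)2D3 3 nM final, 16 h 37C/5% CO2; B/G FRET substrate 2 h RT; then CellTiter-Glo 30 min RT, luminescence.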

[3] = qHTS assay to identify small molecule agonists of the NFkB signaling pathway - cell viability counter screen (AID 1159515; calls by dose curve; also: nearly all actives have a fitted effect of over 55% in size; also: potency is read from the fitted curve at half-maximal effect)
Method in brief: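 Parallel cytotoxicity counter screen in ME-180 cells carrying an NFkB-response-element beta-lactamase reporter, 2,000 cells/well. Compound exposure lasted 5 hr at 37 C, 5% CO2. Cell viability was quantified by CellTiter-Glo luminescence.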

[4] = qHTS assay to identify small molecule agonists of the endoplasmic reticulum stress response signaling pathway (AID 1159516; active = well fitted activation curve with a large enough effect in the signal ratio in the repeat runs, not every such curve was filed as active; the % refers to the signal ratio; also: % is scaled to controls: 0 for no effect and ±100 for the full control effect)
Method in brief: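 Using a HeLa line with an ESRE-driven beta-lactamase gene, agonist activity was measured by FRET substrate fluorescence (460 and 530 nm emission) after cells were treated with compounds for 5 hr at 37 C and 5% CO2.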

[5] = qHTS assay to identify small molecule antagonists of the retinoid-related orphan receptor gamma (ROR-gamma) signaling pathway - cell viability counter screen (AID 1159520); also: nearly all actives have a fitted effect of over 50% in size; also: potency is read from the fitted curve at half-maximal effect
Method in brief: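 Tet-on ROR gamma CHO cells (1,000/well) were plated 4 hr, given compounds in DMSO for 2 hr at 37 C, then induced with 1 uM final doxycycline for 16 hr. Viability was read as ATP by CellTiter-Glo luminescence after 30 min.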

[6] = qHTS assay to identify small molecule agonists of the AP-1 signaling pathway (AID 1159526; calls by dose curve; also: % is scaled to controls: 0 for no effect and ±100 for the full control effect)
[7] = target: Retinoic acid receptor RXR-alpha (Homo sapiens) (UniProt P19793); assay: qHTS assay to identify small molecule agonists of the RXR signaling pathway (AID 1159527; calls by dose curve; also: % is scaled to controls: 0 for no effect and ±100 for the full control effect; nearly all actives have a fitted effect of over 35% in size)
Chain of Retinoic acid receptor RXR-alpha (Homo sapiens) (P19793 whole entry, looked up): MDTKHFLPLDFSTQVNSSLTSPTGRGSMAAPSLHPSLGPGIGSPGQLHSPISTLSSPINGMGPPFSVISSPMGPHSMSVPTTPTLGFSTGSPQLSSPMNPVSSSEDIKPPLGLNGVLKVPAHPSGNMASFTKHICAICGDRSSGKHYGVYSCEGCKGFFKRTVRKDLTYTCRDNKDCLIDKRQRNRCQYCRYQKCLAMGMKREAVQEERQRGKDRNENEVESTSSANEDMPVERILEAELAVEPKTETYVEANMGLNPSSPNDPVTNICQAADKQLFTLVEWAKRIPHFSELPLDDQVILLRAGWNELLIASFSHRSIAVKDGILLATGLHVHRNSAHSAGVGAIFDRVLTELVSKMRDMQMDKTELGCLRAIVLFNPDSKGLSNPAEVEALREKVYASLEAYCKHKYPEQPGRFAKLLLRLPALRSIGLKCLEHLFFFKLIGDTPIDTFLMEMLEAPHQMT
Method in brief: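 Cells plated at 2,000/well, rested 5 hr at 37 C, pin-dosed with DMSO compound solutions, incubated 16 hr, then loaded with B/G FRET substrate for 2 hr at RT before dual-emission fluorescence reading.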

[8] = qHTS assay to identify small molecule agonists of the RXR signaling pathway - cell viability counter screen (AID 1159529); also: nearly all actives have a fitted effect of over 50% in size; also: potency is read from the fitted curve at half-maximal effect
Method in brief: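 Steps: seed RXR-alpha-UAS-bla HEK 293T cells in assay medium containing 2% charcoal-stripped FBS; incubate 5 hr; add compounds in DMSO; incubate 16 hr at 37 C; after the bla read, add CellTiter-Glo and read luminescence at 30 min.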

[9] = qHTS assay to identify small molecule antagonists of the retinoid acid receptor (RAR) signaling pathway - cell viability counter screen (AID 1159551); also: % is scaled to controls: 0 for no effect and ±100 for the full control effect; nearly all actives have a fitted effect of over 35% in size
Method in brief: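 ATP-based viability, C3RL4 cells, 6 h at 37 C with 1 uM final retinol co-added after compound; luminescence read 30 min post CellTiter-Glo, RT.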

[10] = qHTS assay to identify small molecule agonists of the AP-1 signaling pathway - cell viability counter screen (AID 1159525; calls by dose curve; also: nearly all actives have a fitted effect of over 55% in size; also: potency is read from the fitted curve at half-maximal effect)
Method in brief: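 Each titration point was normalised to DMSO and tetra n-octyl ammonium bromide controls. The read was Cell Titer Glo luminescence after 30 min at RT, following 5 h compound exposure of ME-180 AP-1-bla cells at 37 °C.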

[11] = qHTS assay to identify small molecule antagonists of the retinoic acid receptor (RAR) signaling pathway (AID 1159552; also: nearly all actives have a fitted effect of over 50% in size; also: potency is read from the fitted curve at half-maximal effect)
Method in brief: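 Retinol at 1 uM final stimulated RARE-luciferase expression in C3RL4 cells exposed to test compounds for 6 hr at 37 C. Reduced luminescence, read 30 min after detection reagent, indicated pathway antagonism.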

[12] = qHTS assay to identify small molecule agonists of the retinoic acid receptor (RAR) signaling pathway (AID 1159553); also: potency is read from the fitted curve at half-maximal effect
Method in brief: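 Quantitative high-throughput format: the Tox21 10K library was tested on C3RL4 RARE-luciferase cells for 6 hr at 37 C and 5% CO2, with luminescence measured after a 30 min room-temperature reagent step.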

[13] = qHTS assay to identify small molecule agonists of the endoplasmic reticulum stress response signaling pathway - cell viability counter screen (AID 1159517; calls by dose curve)
Method in brief: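 Cpd-treated ESRE-bla HeLa (5 hr, 37 C) → LiveBLAzer 2 hr RT → CellTiter-Glo 30 min RT → luminescence.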

[14] = target: Nuclear receptor ROR-gamma (Homo sapiens) (UniProt P51449); assay: qHTS assay to identify small molecule antagonists of the retinoid-related orphan receptor gamma (ROR-gamma) signaling pathway (AID 1159521; also: nearly all actives have a fitted effect of over 50% in size; also: potency is read from the fitted curve at half-maximal effect)
Method in brief: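 Cells were plated, rested 4 h at 37 C, exposed to compounds for 2 h, then given 1 uM final doxycycline hyclate to induce RORγ expression. After 16 h, ONE-Glo luminescence from the ROR response element reporter was measured.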

[15] = qHTS assay to identify small molecule antagonists of the estrogen related receptor (ERR) signaling pathway - cell viability counter screen (AID 1224818);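 also: series mostly up to about 46 µM; viability measured after 17.5 h of compound exposure; % is scaled to controls: 0 for no effect and ±100 for the full control effect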
Method in brief: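 Quantitative high-throughput viability counter screen in ERR cells. Compounds (DMSO) incubated 17.5 h at 37 C; read-out was CellTiter-Fluor fluorescence.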

[16] = qHTS assay to identify small molecule antagonists of the estrogen related receptor signaling pathway with the pleiotropic PPARgamma coactivator (PGC) cell viability counter screen (AID 1224822; also: series mostly up to about 46 µM; % is scaled to controls: 0 for no effect and ±100 for the full control effect)
Method in brief: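 Cytotoxicity in the PGC/ERR cell line is assessed with CellTiter-Fluor, read as fluorescence intensity 30 min after reagent addition, following 17.5 h compound treatment at 37 C.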

Nc1cccc(S(=O)(=O)c2cccc(N)c2)c1
inactive: Potency [1] | Potency [2] | Potency [3] | Potency [4] | Potency [5] | Potency [6] | Potency [7] | Potency [8] | Potency [9]

NCC(=O)O
inactive: Potency [1] | Potency [2] | Potency [3] | Potency [4] | activity, negative = cytotoxicity [5] -1.28% [at 19 µM] | viability change, negative = cytotoxic [10] -1.65% [at 15.8 µM] | activation [6] -0.769% [at 15.8 µM] | activity change, negative = cytotoxicity [8] 4.74% [at 15.8 µM] | activity change, negative = cytotoxicity [9] -0.228% [at 19 µM] | activity, negative = inhibition [11] 0.472% [at 19 µM] | Potency [12]

C/C=C(/C(=C/C)c1ccc(OC(C)=O)cc1)c1ccc(OC(C)=O)cc1
inactive: Potency [2] | Potency [3] | Potency [13] | Potency [5] | Potency [14] | Potency [8] | Potency [9] | Potency [12]

OCCNCc1ccccc1
inactive: Potency [1] | Potency [2] | Potency [3] | Potency [4] | Potency [14] | Potency [10] | Potency [6] | Potency [7] | Potency [8] | Potency [9] | Potency [11] | Potency [12]

CCCCCCCCCCCCCCCCCCOS(=O)(=O)O
active: Potency [1] 54.9 µM | Potency [3] 43.6 µM | Potency [10] 38.9 µM | Potency [8] 43.6 µM
inactive: Potency [4] | Potency [5] | Potency [9] | Potency [11] | Potency [12]

Nc1ccc(S(=O)(=O)Nc2ccccc2)cc1
inactive: Potency [1] | Potency [2] | Potency [3] | Potency [13] | Potency [5] | Potency [14] | Potency [6] | Potency [7] | Potency [8] | Potency [11] | Potency [12]

CCN(CC)CCNC(=O)c1cc(Br)c(N)cc1OC
inactive: Potency [1] | Potency [2] | Potency [3] | Potency [4] | Potency [5] | Potency [10] | Potency [6] | Potency [8] | Potency [9]

CCCNCC(O)COc1ccccc1C(=O)CCc1ccccc1 (stereo unspecified)
inactive: Potency [2] | Potency [3] | Potency [4] | Potency [10] | Potency [9] | outcome [15] | outcome [16]

CCOC(=O)C(F)(F)F
inactive: Potency [1] | Potency [3] | Potency [4] | Potency [5] | Potency [10] | Potency [6] | Potency [7] | Potency [8] | Potency [9] | Potency [11] | Potency [12]

O=C(O)CC(=O)C(=O)O
inactive: Potency [2] | Potency [3] | Potency [13] | Potency [6] | Potency [8] | Potency [9] | Potency [11] | Potency [12]

CCCCC/C=C\C/C=C\CCCCCCCC(=O)NC(C)c1ccccc1 (stereo unspecified)
inactive: Potency [1] | Potency [2] | Potency [3] | Potency [14] | Potency [6] | Potency [8] | Potency [9] | Potency [11] | Potency [12]

C=CC(=O)OCCOCCOCCOCCOC(=O)C=C
inactive: Potency [3] | Potency [13] | Potency [10]
active: Potency [14] 12.3 µM and 8.56 µM | Potency [11] 48.8 µM and 42.9 µM | Potency [12] 19.4 µM and 17.1 µM

Cc1ccc(C(=O)Oc2ccc(C(O)CNC(C)(C)C)cc2OC(=O)c2ccc(C)cc2)cc1 (stereo unspecified)
active: Potency [5] 26.6 µM | Potency [8] 19 µM
inactive: Potency [1] | Potency [3] | Potency [13] | Potency [10] | Potency [12]

Brc1c2ccccc2cc2ccccc12
inactive: Potency [1] | Potency [2] | Potency [3] | Potency [13] | Potency [5] | Potency [6] | Potency [7] | Potency [9] | Potency [12]
active: Potency [8] 35 µM

CN1CCC(=C2c3ccccc3Sc3ccccc32)CC1
active: Potency [14] 29.8 µM
inactive: Potency [1] | Potency [2] | Potency [3] | Potency [5] | Potency [9] | Potency [12]

CCCOC(C(=O)OC1CCN(C)CC1)(c1ccccc1)c1ccccc1
active: Potency [14] 13.3 µM
inactive: Potency [1] | Potency [2] | Potency [4] | Potency [13] | Potency [5] | Potency [10] | Potency [9] | Potency [12]

COc1cc(Cl)ccc1Oc1ccc(Cl)cc1Cl
inactive: Potency [2] | Potency [3] | Potency [13] | Potency [5] | Potency [10] | Potency [9] | Potency [11]

CN(C)c1ccc(C(c2ccccc2)c2ccc(N(C)C)cc2)cc1
active: Potency [14] 27.3 µM
inactive: Potency [1] | Potency [2] | Potency [4] | Potency [13] | Potency [5] | Potency [6] | Potency [9]

O=S(=O)(Oc1ccc(Cl)cc1)c1ccccc1
inactive: Potency [1] | Potency [2] | Potency [3] | Potency [13] | Potency [5] | Potency [10] | Potency [6] | Potency [8] | Potency [9] | Potency [11]

CCn1cc(C(=O)O)c(=O)c2cnc(N3CCNCC3)nc21
inactive: Potency [1] | Potency [2] | Potency [3] | Potency [13] | Potency [5] | Potency [10] | Potency [6] | Potency [8] | Potency [11]

C=C1C(=C/C=C2\CCC[C@]3(C)[C@@H]([C@H](C)/C=C/[C@@H](O)C4CC4)CC[C@@H]23)C[C@@H](O)C[C@@H]1O
inactive: Potency [1] | Potency [3] | Potency [13] | Potency [9] | Potency [11]
active: Potency [14] 13.3 µM | Potency [8] 23.9 µM

NC(=O)C(c1ccccc1)(c1ccccc1)[C@@H]1CCN(CCc2ccc3c(c2)CCO3)C1
inactive: Potency [2] | Potency [3] | Potency [13] | Potency [10] | Potency [6] | Potency [8] | Potency [9] | Potency [12]

CCCCO
inactive: Potency [1] | Potency [2] | Potency [3] | Potency [13] | Potency [5] | Potency [10] | Potency [6] | Potency [7] | Potency [8] | Potency [9]

CC(C)(O)c1ccc(CNC(=O)c2cccnc2Oc2ccc(F)cc2)cc1
inactive: Potency [1] | Potency [2] | Potency [3] | Potency [13] | Potency [5] | Potency [10] | Potency [6] | Potency [11] | Potency [12]

CC(CSC(=O)c1ccccc1)C(=O)N1C[C@@H](Sc2ccccc2)C[C@H]1C(=O)O (stereo partly specified)
inactive: Potency [1] | Potency [2] | Potency [3] | Potency [13] | activity, negative = cytotoxicity [5] 3.47% [at 19 µM] | viability change, negative = cytotoxic [10] -2.27% [at 15.8 µM] | activation [6] 17.2% [at 15.8 µM] | activation [7] -12.9% [at 15.8 µM] | activity change, negative = cytotoxicity [8] -1.14% [at 15.8 µM] | activity change, negative = cytotoxicity [9] -2.34% [at 19 µM]
